This note sets out measurements from PubChem BioAssay (NCI).

The structures appear in SMILES notation. Where “and” joins values, the source holds several entries; their conditions need not be identical. Equal entries are not always repeated. About 79,000 compounds went through this panel and 15% of them were active in at least one assay; those are over-represented in the sample as a whole. Calls of active or inactive are those of the source. Rule as the data show it: active = growth inhibition above about 70%; inactive = the rest.

The assay in a line: NCI Yeast Anticancer Drug Screen. Data for the mec2-1 strain (AID 157). Conditions: S. cerevisiae mec2-1 strain, at 5.0 µM (retest, dose inferred, filed as 0.5), active compounds read high. In short, it runs like this:
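Yeast mec2-1 mutant treated with compound. Readout: growth inhibition vs vehicle controls.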
As to `Cc1cc(C)c(O)c(C)c1.[Hg]`, the growth inhibition was 99% (active). Consider `CC(O)C(=O)O.CC(O)C(=O)O.[Ni]` (centres undefined), for which the growth inhibition is 5% (inactive). The figure for `CC(=O)OC1C(=O)OCC23CCC4(C)OC4C2OC2CC(OC(=O)/C=C/C=C/C(=O)OCCC1C)C3(C)C21CO1` (centres undefined) is 100% (active); for `CN1C(=O)CC[C@@]2(C)C1=CC[C@H]1[C@@H]3CC[C@H](O)[C@@]3(C)CC[C@@H]12` it is 0% (inactive); for `CC[C@H](C)c1occ2c(O)c(C(=O)O)c(=O)cc-2c1C` it is 71% (active). The figure for `O=[N+]([O-])[O][Tl]([c]1ccccc1)[c]1ccccc1` is -4% (inactive); for `CCCC[CH2][Sn]([CH2]CCCC)[CH2]CCCC.CCCC[CH2][Sn]([CH2]CCCC)[CH2]CCCC` it is 61% (inactive); for `Nc1cc(Cl)ccc1C(=O)c1ccccc1Cl` it is -4% (inactive). For the compound `CC(Br)CN1CCOCC1` (centres undefined), the growth inhibition is 25% (inactive). Next, `C(CCC[Te][Te]CCCCCCOC1CCCCO1)CCOC1CCCCO1` (centres undefined): 3% (inactive); `CN1CN(c2ccccc2)C2(CCN(C3Nc4ccccc4O3)CC2)C1=O` (centres undefined): 2% (inactive); `[CH3][Sn]([CH3])([Cl])[c]1cc[c]([Sn]([CH3])([CH3])[Cl])cc1`: -1% (inactive). Next, `O=[C-]CCCCCC[C-]=O.[C-]#[O+].[C-]#[O+].[C-]#[O+].[C-]#[O+].[Fe+6].[Fe+6].[c-]1[c-][c-][cH-][c-]1.[c-]1[c-][c-][cH-][c-]1`: 13% (inactive); `CCOC(=O)NC(=S)[S][Sb]([S]C(=S)NC(=O)OCC)[S]c1nc2ccc(N=Nc3ccc(NS(=O)(=O)c4ccc(NC(=O)C(N5CC5)(N5CC5)N5CC5)cc4)cc3)cc2s1`: 33% (inactive). For `CCC[N+](CCC)(CCC)CCC.N#CN=C([SH2+])[SH2+].N#CN=C([SH2+])[SH2+].[Pt+2]`, the growth inhibition is -4% (inactive). Next, `CCCCCCCC/C=C\CCCCCCCCN1CC(C(=O)[O][Pb]([CH2]C)([CH2]C)[CH2]C)CC1=O` (centres undefined): 5% (inactive). Next, `O=c1[nH]cc(Cn2cnc3ncccc3c2=O)c(=O)[nH]1`: -5% (inactive); `CC(C)(C)C1=CC(=C/C=C/c2cc(C(C)(C)C)[o+]c(C(C)(C)C)c2)C=C(C(C)(C)C)O1`: 99% (active). The figure for `S=C(S)N1CCCCC1` is 38% (inactive) and 19% (inactive); for `CN[C@H]1C[C@@H]2O[C@@](C)([C@H]1OC)n1c3ccccc3c3c4c(c5c6ccccc6n2c5c31)C(=O)NC4` it is 99% (active). Regarding `CC(C)(C)OOC(=O)c1ccccc1`, the growth inhibition is 11% (inactive).

As to `ClCCN(CCCl)CCN1c2ccccc2Sc2ccc3ccccc3c21`, the growth inhibition was 2% (inactive).

Turning to `CCOC(=O)c1ccccc1N`, the growth inhibition was 2% (inactive). Next, `Cn1cnc(C(=N)[Se])c1N`: 30% (inactive). The figure for `Cc1ccc(NP(=O)(Oc2ccccc2)N(CCCl)CCCl)cc1` (centres undefined) is -8% (inactive); for `CCOC(=O)C1=C(C)NC(=O)NC1c1ccc(N(CCCl)CCCl)cc1Cl` (centres undefined) it is 46% (inactive). Next, `ClC(C[n+]1ccccc1)c1ccccc1` (centres undefined): 3% (inactive); `CCCCCCCC1(c2ccc(N)cc2)CCC(=O)NC1=O` (centres undefined): 0% (inactive). For `COC(=O)C(CCCN=C(N)N[N+](=O)[O-])NC(=O)c1ccc2c(c1O)C(=O)c1ccccc1C2=O` (centres undefined), the growth inhibition was 4% (inactive). As for `Cc1cc(N(CCCl)CCCl)ccc1CN1CCCN(Cc2ccc(N(CCCl)CCCl)cc2C)C1c1ccc(N(CCCl)CCCl)cc1C`, the growth inhibition is -2% (inactive).

For the compound `c1ccc([CH2][Pb]([c]2ccccc2)([c]2ccccc2)[c]2ccccc2)cc1`, the growth inhibition was 97% (active).

Take `C[CH2][Sn][CH2]C.c1cc[c]([Ge]([c]2ccccc2)[c]2ccccc2)cc1.c1cc[c]([Sn]([c]2ccccc2)[c]2ccccc2)cc1`: the growth inhibition is 99% (active). Next, `CCC1(C2=CCCCC2)C(=O)NC(=S)NC1=O`: -11% (inactive). Next, `N#CC(=C=N)N=C(F)C(C#N)=C(C#N)C#N`: -2% (inactive); `N#C[SH2+].N#C[SH2+].N#C[SH2+].N#C[SH2+].[Cu+2].c1ccc(C[P+](c2ccccc2)(c2ccccc2)c2ccccc2)cc1`: 5% (inactive). On to `CC#N.FC(F)(F)C#CC(F)(F)F.FC(F)(F)C#CC(F)(F)F.FC(F)(F)C#CC(F)(F)F.[W]`, for which the growth inhibition is 83% (active).

As to `CC(C)c1cccc(C(C)C)c1NC(=O)C(=O)CC(=O)CC(c1ccccc1)c1c(O)c2ccccc2oc1=O` (centres undefined), the growth inhibition was -12% (inactive). The figure for `CCN(CCCl)c1ccc(/C=C/C2=[N+](C)c3ccccc3C2(C)C)c(C)c1` is -1% (inactive). Turning to `Cc1cc(C)[n+](CCOc2ccc(/C(=C(/Cl)c3ccccc3)c3ccccc3)cc2)c(C)c1`, the growth inhibition is 83% (active).
